PubChem BioAssay

molecular target: PEG-3 (UniProt Q6IN02); assay: Peg3 promoter luciferase inhibitors, potency, dose response, cell-based, HeLa, CREF/GAPDH counter-screen panel (AID 624167); settings: CREF/GAPDH counter-screens; HeLa PEG-Prom luciferase reporter, overnight, run 1, dose range 1, at 100 µM (top of the series) unless noted
Sequence (Q6IN02 whole entry, looked up): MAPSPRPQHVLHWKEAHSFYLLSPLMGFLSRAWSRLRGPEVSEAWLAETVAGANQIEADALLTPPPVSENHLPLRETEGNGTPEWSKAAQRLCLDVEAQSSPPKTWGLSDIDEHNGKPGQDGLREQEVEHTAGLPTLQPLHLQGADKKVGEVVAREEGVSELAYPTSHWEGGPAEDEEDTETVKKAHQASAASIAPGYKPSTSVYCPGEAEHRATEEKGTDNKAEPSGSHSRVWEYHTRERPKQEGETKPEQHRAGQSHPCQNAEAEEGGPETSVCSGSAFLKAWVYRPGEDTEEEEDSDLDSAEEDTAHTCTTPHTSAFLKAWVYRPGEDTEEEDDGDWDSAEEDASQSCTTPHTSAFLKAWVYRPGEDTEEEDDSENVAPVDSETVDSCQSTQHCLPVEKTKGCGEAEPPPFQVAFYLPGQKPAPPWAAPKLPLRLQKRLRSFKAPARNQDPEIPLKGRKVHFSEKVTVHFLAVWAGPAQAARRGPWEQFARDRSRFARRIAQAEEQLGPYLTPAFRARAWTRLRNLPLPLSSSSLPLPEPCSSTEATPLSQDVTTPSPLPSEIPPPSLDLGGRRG

SMILES | inhibition
O=C(O)CN1C(=O)/C(=C\c2ccccc2OCc2ccc(Cl)cc2Cl)SC1=S | 102%
CN(C)c1ccc(/C=N/NC(=O)c2nnn(-c3nonc3N)c2COc2ccc(F)cc2)cc1 | 2.41%
COc1ccccc1C1c2ccc3ccccc3c2Oc2ncn(CCCO)c(=N)c21 (stereo not drawn) | 102%
COc1ccc(C2c3c(ncn(CCCN4CCOCC4)c3=N)Oc3ccc4ccccc4c32)cc1OC (stereo not drawn) | 102%
Cc1ccc2[nH]c(=O)c(C3C(C#N)=C(N)Oc4c3ccc3cccnc43)cc2c1 (stereo not drawn) | 99.2%
O=C(NC1CCCCC1)Sc1ccc(Cl)cc1 | 102%
CC1=NN(c2cccc(C(=O)O)c2)C(=O)/C1=C\C=C/c1ccccc1 | 86.8%
N#Cc1c(N)nc(SCc2ccncc2)c(C#N)c1-c1cccs1 | 94.6%
CC(=O)OCCNc1cc(SCc2ccco2)c2nonc2c1[N+](=O)[O-] | 100%
Cc1cccc(N=C2Sc3nc4c(C)c(C)ccc4cc3CN2CCN2CCOCC2)c1 | 85.6%
COc1ccccc1CN(C)C(=O)c1cc(-c2cc(OC)c(OC)c(OC)c2)nc2ccccc12 | 83.8%
CCN(CC)CCOc1ccc(/C(=C(/Cl)c2ccccc2)c2ccccc2)cc1 | 102%
Cc1ccccc1NC(=O)Nc1nc(C(N)C2CCCCC2)cs1 (stereo not drawn) | 98.9%
Cc1cccc(CN2C(=O)[C@H]3Cc4c([nH]c5ccccc45)C(C)(C)N3C2=O)c1 | 97.5%
CCC(C)NCCOCCOc1ccc(Cl)c2ccccc12 (stereo not drawn) | 102%
Cc1cccc(N2CCN(C(=O)C3CCN(c4ncnc5c4nc4n5CCCCC4)CC3)CC2)c1C | 101%
Cc1ccc(-c2cc(C(=O)Nc3nccs3)c3ccccc3n2)c(C)c1 | 34%
CCOc1ccc(Nc2c3ccccc3nc3ccccc23)cc1 | 97.9%
COc1cc(/C=C2\SC(=S)N(CCC(=O)N3CCCCC3)C2=O)cc(OC)c1OC | 98.1%
COc1ccc(C)cc1Nc1n[n+](-c2ccccc2)c(-c2ccc(N(C)C)cc2)s1 | 97.2%

SMILES | inhibition
c1ccc(-c2cc(-c3nc4ccccc4[nH]3)c3ccccc3n2)cc1 | 86.8%
CCN(CC)CCNc1cccc2sc3ccccc3c(=O)c12 | 94.6%
CCn1c2ccccc2c2cc(NC(=O)C(C)OC(=O)c3ccc(NC(=O)CC#N)cc3)ccc21 (stereo not drawn) | 97.5%
COC(=O)CSC1=NS(=O)(=O)c2ccccc21 | 66.3%
COc1cccc(-c2cnc3c(NC=O)cc(-c4cccc(C(=O)N(C)C)c4)cn23)c1 | 98.8%
NCCCNc1nc(N)c([N+](=O)[O-])c(NC2CCCCC2)n1 | 96%
O=C(C[C@H]1C[C@H](C(=O)N2CCCCC2)[C@@]2(CCc3ccccc3)c3[nH]c4ccc(Cl)cc4c3CCN2C1=O)NCCc1ccccn1 | 94%
O=C(c1ccccc1)N(C(=O)c1ccccc1)c1ncnc2c1C(c1ccccc1)c1c(ccc3ccccc13)O2 (stereo not drawn) | 52.7%
CCN(C(=O)CSc1nc2n[nH]c(C)c2c(=N)n1-c1ccc(Cl)c(C)c1)c1cccc(C)c1 | 70.5%
CCN1CCCC1CN(Cc1cc2ccc(C)cc2[nH]c1=O)C(=S)Nc1ccc(OC)cc1 (stereo not drawn) | 102%
Cn1nnnc1Sc1ncnc2scc(-c3ccc4c(c3)OCO4)c12 | 102%
Cc1ccc(F)cc1-c1cc2nc(NCCCN(C)C)n(C)c(=O)c2s1 | 101%
COc1ccc(CCNC(=O)C(=O)NCC2CCCN2S(=O)(=O)c2ccccc2)cc1OC (stereo not drawn) | 97.2%
COc1cc(CNC(C)(C)CO)cc(Br)c1OCc1ccc(Cl)cc1 | 99%
COc1ccc(CC(N)c2csc(Nc3cccc(OC)n3)n2)cc1 (stereo not drawn) | 98.9%
Cc1cc(C)cc(NC(=O)Cn2c(=O)oc3cc(S(=O)(=O)N4CCC(C)CC4)ccc32)c1 | 19.2%
COC(=O)C1=C(C)N(Cc2ccccc2)C(=NCc2cccc(Cl)c2)N[C@H]1c1ccccc1 | 102%
CCc1ccc(OCCNc2cc(N3CCNC(C)C3)ccc2[N+](=O)[O-])cc1 (stereo not drawn) | 99.6%
O=C(Nc1ccccc1)c1nc[nH]c1C(=O)NCCCNC(=O)c1[nH]cnc1C(=O)Nc1ccccc1 | -24.6%

molecular target: PEG-3 (UniProt Q6IN02); assay: as above; settings: CREF/GAPDH counter-screens; HeLa PEG-Prom luciferase reporter, overnight, run 2, dose range 1, at 100 µM (top of the series) unless noted

SMILES | inhibition
O=C(O)CN1C(=O)/C(=C\c2ccccc2OCc2ccc(Cl)cc2Cl)SC1=S | 99.9%
CN(C)c1ccc(/C=N/NC(=O)c2nnn(-c3nonc3N)c2COc2ccc(F)cc2)cc1 | -13.2%
COc1ccccc1C1c2ccc3ccccc3c2Oc2ncn(CCCO)c(=N)c21 (stereo not drawn) | 98.3%
COc1ccc(C2c3c(ncn(CCCN4CCOCC4)c3=N)Oc3ccc4ccccc4c32)cc1OC (stereo not drawn) | 100%
Cc1ccc2[nH]c(=O)c(C3C(C#N)=C(N)Oc4c3ccc3cccnc43)cc2c1 (stereo not drawn) | 98.6%
O=C(NC1CCCCC1)Sc1ccc(Cl)cc1 | 101%
CC1=NN(c2cccc(C(=O)O)c2)C(=O)/C1=C\C=C/c1ccccc1 | 99.5% [run 2, dose range 1, at 50 µM]
N#Cc1c(N)nc(SCc2ccncc2)c(C#N)c1-c1cccs1 | 99.2%
CC(=O)OCCNc1cc(SCc2ccco2)c2nonc2c1[N+](=O)[O-] | 98.1%
Cc1cccc(N=C2Sc3nc4c(C)c(C)ccc4cc3CN2CCN2CCOCC2)c1 | 93.7%
COc1ccccc1CN(C)C(=O)c1cc(-c2cc(OC)c(OC)c(OC)c2)nc2ccccc12 | 84.7%
CCN(CC)CCOc1ccc(/C(=C(/Cl)c2ccccc2)c2ccccc2)cc1 | 102%
Cc1ccccc1NC(=O)Nc1nc(C(N)C2CCCCC2)cs1 (stereo not drawn) | 99.7%
Cc1cccc(CN2C(=O)[C@H]3Cc4c([nH]c5ccccc45)C(C)(C)N3C2=O)c1 | 101%
CCC(C)NCCOCCOc1ccc(Cl)c2ccccc12 (stereo not drawn) | 98.8%
Cc1cccc(N2CCN(C(=O)C3CCN(c4ncnc5c4nc4n5CCCCC4)CC3)CC2)c1C | 90.7%
Cc1ccc(-c2cc(C(=O)Nc3nccs3)c3ccccc3n2)c(C)c1 | 56.2%
CCOc1ccc(Nc2c3ccccc3nc3ccccc23)cc1 | 101%
COc1cc(/C=C2\SC(=S)N(CCC(=O)N3CCCCC3)C2=O)cc(OC)c1OC | 99%
COc1ccc(C)cc1Nc1n[n+](-c2ccccc2)c(-c2ccc(N(C)C)cc2)s1 | 100%

SMILES | inhibition
c1ccc(-c2cc(-c3nc4ccccc4[nH]3)c3ccccc3n2)cc1 | 88.6%
CCN(CC)CCNc1cccc2sc3ccccc3c(=O)c12 | 95.9%
CCn1c2ccccc2c2cc(NC(=O)C(C)OC(=O)c3ccc(NC(=O)CC#N)cc3)ccc21 (stereo not drawn) | 83.1%
COC(=O)CSC1=NS(=O)(=O)c2ccccc21 | 98%
COc1cccc(-c2cnc3c(NC=O)cc(-c4cccc(C(=O)N(C)C)c4)cn23)c1 | 97.5%
NCCCNc1nc(N)c([N+](=O)[O-])c(NC2CCCCC2)n1 | 102%
O=C(C[C@H]1C[C@H](C(=O)N2CCCCC2)[C@@]2(CCc3ccccc3)c3[nH]c4ccc(Cl)cc4c3CCN2C1=O)NCCc1ccccn1 | 93.1%
O=C(c1ccccc1)N(C(=O)c1ccccc1)c1ncnc2c1C(c1ccccc1)c1c(ccc3ccccc13)O2 (stereo not drawn) | 28.4%
CCN(C(=O)CSc1nc2n[nH]c(C)c2c(=N)n1-c1ccc(Cl)c(C)c1)c1cccc(C)c1 | 78%
CCN1CCCC1CN(Cc1cc2ccc(C)cc2[nH]c1=O)C(=S)Nc1ccc(OC)cc1 (stereo not drawn) | 99.5%
Cn1nnnc1Sc1ncnc2scc(-c3ccc4c(c3)OCO4)c12 | 97.4%
Cc1ccc(F)cc1-c1cc2nc(NCCCN(C)C)n(C)c(=O)c2s1 | 99.2%
COc1ccc(CCNC(=O)C(=O)NCC2CCCN2S(=O)(=O)c2ccccc2)cc1OC (stereo not drawn) | 81.7%
COc1cc(CNC(C)(C)CO)cc(Br)c1OCc1ccc(Cl)cc1 | 98.9%
COc1ccc(CC(N)c2csc(Nc3cccc(OC)n3)n2)cc1 (stereo not drawn) | 100%
Cc1cc(C)cc(NC(=O)Cn2c(=O)oc3cc(S(=O)(=O)N4CCC(C)CC4)ccc32)c1 | 47.7%
COC(=O)C1=C(C)N(Cc2ccccc2)C(=NCc2cccc(Cl)c2)N[C@H]1c1ccccc1 | 101%
CCc1ccc(OCCNc2cc(N3CCNC(C)C3)ccc2[N+](=O)[O-])cc1 (stereo not drawn) | 101%
O=C(Nc1ccccc1)c1nc[nH]c1C(=O)NCCCNC(=O)c1[nH]cnc1C(=O)Nc1ccccc1 | 96.8%
